The list is not random: actives were taken first. Their share in the collection is about 3.4%.
USP28 block = inhibitors of human USP28 deubiquitinase; purified USP28, Ub-rhodamine cleavage fluorescence, 30 min; 3% of 47,000 active; AID 1645857; inhibition, % at 25 µM; Q96RU2
OTUD3 block = human OTUD3 deubiquitinase inhibition | Q5T2D3 | purified OTUD3, Ub-rhodamine fluorescence, 2 h | inhibition, % at 25 µM | 0.7% of 47,000 active | AID 1645858
Target sequence (Q5T2D3 whole entry, looked up): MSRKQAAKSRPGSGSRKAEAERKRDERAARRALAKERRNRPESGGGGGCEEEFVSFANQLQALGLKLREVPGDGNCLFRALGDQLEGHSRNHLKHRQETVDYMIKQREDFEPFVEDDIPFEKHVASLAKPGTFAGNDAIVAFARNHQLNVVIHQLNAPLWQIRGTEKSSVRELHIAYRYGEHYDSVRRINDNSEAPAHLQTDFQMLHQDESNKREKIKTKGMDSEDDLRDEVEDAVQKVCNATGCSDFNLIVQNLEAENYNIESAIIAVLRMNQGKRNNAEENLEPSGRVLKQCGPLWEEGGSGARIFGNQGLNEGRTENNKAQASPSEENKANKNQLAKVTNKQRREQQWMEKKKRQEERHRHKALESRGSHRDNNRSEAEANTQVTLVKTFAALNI
Numbers without * were called inactive; / = no result given. Cut-off read from the data, not from the text of the source: active = inhibition above about 30%; inactive = the rest.

SMILES	USP28 block	OTUD3 block
O=C(CNC(=O)c1cc2ccccc2[nH]1)Nc1ccc2c(c1)OCCO2	18	0
CC(=O)N1C[C@H]2C3(CCN(C(=O)Cc4ccccc4)CC3)CC[C@@]2(C(=O)N(C)C)C1	5	5
Cc1ccccc1OCC(=O)Nc1cccn2ncnc12	3	3
Cc1cccc(NC(=O)Nc2ccc(C)n(CC(=O)Nc3ccc(C)c(C)c3)c2=O)c1	-3	-10
COc1ccccc1-c1nc(-c2nnn(-c3ccc(C)cc3)c2C)no1	11	12
O=C1C(O)=C(c2ccc(O)cc2)C(=O)C(O)=C1c1ccccc1	26	33*
C[C@H](Cc1cc2c(cc1O)OCO2)[C@@H](C)Cc1cc2c(cc1O)OCO2	97*	93*
O=C(c1ccc2occc2c1)N1CCC(S(=O)(=O)c2ccc(-c3ccco3)cc2)CC1	20	14
COc1ccc(NC(=O)c2cnc(N3CCCCC3)nc2C)cc1OC	44*	-10
O=C(c1ccccc1)C1CCN(C(=O)c2ccccc2)CC1	-5	-3
CC(C)Cc1nc2sc3c(SCCCc4ccccc4)ncnc3c2c2c1COC(C)(C)C2	-1	4
COc1ccc2c(C)c(CCC(=O)N3CC[C@@]4(O)CCCC[C@H]4C3)c(=O)oc2c1C	-12	-2
CC(C)(C)C(=O)N1CCCC(c2ccnc3nc(C(F)(F)F)nn23)C1 (stereo unspecified)	0	4
O=C(Nc1ccc(CN2CCOCC2)cc1)c1cc2cc(Br)ccc2o1	47*	-12
Cc1ccc(-n2ncc3c(=O)[nH]c(SCC(=O)NCc4ccco4)nc32)cc1C	-11	-12
COC(=O)CSc1nnc(COc2cccc3cccnc23)n1-c1ccccc1	17	14
CCCn1c(NC(=O)c2cccnc2)nc2ccccc21	31*	0
Cc1nc2ccn(Cc3ccco3)c(=O)c2cc1C(=O)NCc1cccs1	30*	-4
Cc1c(C(=O)N(C)c2nc3c(s2)CCc2occc2-3)oc2ccccc12	40*	36*
CNc1nccnc1C1CN(C(=O)c2c(C(C)C)noc2C)CCO1 (stereo unspecified)	0	12
CCC(C)[C@H](NC(=O)C1(c2ccccc2)CCN(C(=O)[C@H]2CSCN2)CC1)C(=O)O (stereo partly specified)	12	18
Cc1cc(C2CCCN2S(=O)(=O)c2ccc3c(c2)OCCO3)no1 (stereo unspecified)	19	13
Cc1ncncc1C(=O)N1CCCC(C)(c2ncc(Cc3cccc(F)c3)o2)C1 (stereo unspecified)	3	82*
COc1cc(C(=O)Nc2ccc3nccnc3c2)cc(OC)c1OC	34*	2
Cc1ccc(NC(=O)c2ccc(Nc3nnc(C)c4ccccc34)cc2)cc1	75*	-2
SMILES	USP28 block	OTUD3 block
CCOC(=O)C1CCN(C(=O)c2ccccc2NS(=O)(=O)c2ccc(F)c(F)c2)CC1	0	-4
COCCn1ccc2nc(C)c(C(=O)NCc3ccccc3)cc2c1=O	7	11
CC(CCc1ccccc1)NC(=O)COc1ccc(Cl)c(Cl)c1 (stereo unspecified)	31*	22
Cn1c(=O)c2c(ncn2CC(=O)OCC(=O)Nc2ccc3c(c2)CCC3)n(C)c1=O	10	-8
CCOc1ccc2oc(C)c(C(=O)Nc3ccccc3CC)c2c1	-7	9
COc1ccc2c(c1)C[C@@H](c1cccnc1)N[C@H]2c1cccnc1	7	10
Cc1ccc(NC(=O)c2cnc(N3CCN(C)CC3)nc2C)c(C)c1	4	8
O=C(CSc1ccc2nnc(-c3ccccc3)n2n1)c1ccccc1	5	12
Cc1ccccc1Cn1ccc(NC(=O)c2noc(C)c2[N+](=O)[O-])n1	75*	10
O=C(c1ccco1)N1CCN=C1SCc1ccccc1F	75*	9
COc1ccc(OC)c(NC(=O)c2sc(-c3ccccc3)nc2C)c1	44*	48*
COc1ccc(NC(=O)CN(C)c2nc(-c3cccnc3)nc3sc(C)c(C)c23)cc1	-16	-4
CN(C)c1ccc(-c2noc(C(=O)NCc3ccccn3)n2)cc1	14	1
CCN(CC)c1ncc2c(n1)CCC(C(=O)N1CCCC1)C2 (stereo unspecified)	45*	9
COc1cc(Cn2nnc3ccccc32)cc(Br)c1O	38*	9
O=C(c1ccc2c(c1)N(Cc1ccccc1F)C(=O)c1ccccc1S2)N1CCC2(CC1)OCCO2	8	0
COc1ccc(-c2cc3nc(C4CCN(C(=O)OC(C)(C)C)CC4)c(C(=O)Nc4ccc(C)c(Cl)c4)cn3n2)cc1	-23	2
CCc1ccc(OCCn2c(CCNC(=O)C3CCCCC3)nc3ccccc32)cc1	17	18
Cn1cncc1C(=O)N1CCCN(c2cc(-c3cccc4ncccc34)ncn2)CC1	-4	-3
COc1ccc(NC(=O)c2oc(=O)c3ccccc3c2-c2ccccc2)cc1Cl	1	0
CC(=O)Nc1ccc(-n2nnc(C(=O)NC3CC3)n2)cc1	-1	-2
Cc1cccc(C)c1NC(=O)COC(=O)CCc1ccc(S(=O)(=O)N2CCCCC2)cc1	0	3
COc1ccc(NC(=O)Cn2cc(C(=O)c3ccc(C)cc3)c(=O)c3ccccc32)cc1	41*	10
COc1cccc(CC(=O)Nc2cc(F)c3nc(N4CCOCC4)ccc3c2)c1	36*	-15
COc1cc(NC(=O)CSc2ncnc3scc(-c4ccccc4)c23)c(C(=O)O)cc1OC	-46	-34
SMILES	USP28 block	OTUD3 block
CN1CCN(C2=NCCN2S(=O)(=O)c2ccc(Br)cc2)CC1	11	14
COc1ccccc1CC(=O)N(C)C(c1ccccc1)c1ccccc1	26	35*
COc1ccc(-c2c(-c3cccc([N+](=O)[O-])c3)cn3ccc4cc(OC)c(OC)cc4c23)cc1OC	5	-34
O=C(NCc1ccco1)C1CCN(S(=O)(=O)c2cccc3cnccc23)CC1	1	-3
Cc1nc(-c2cccc(NC(=O)c3cccc(F)c3)c2)cs1	12	-9
CCn1cc2c(n1)c(=O)n(Cc1ccccc1)c(=O)n2CC(=O)Nc1ccc(C)cc1C	16	9
CCc1ccc(NC(=O)CCS(=O)(=O)c2ccc3c(c2)CC(=O)N3C)cc1	9	6
O=C(COC(=O)c1sc2ccccc2c1Cl)Nc1ccc(F)cc1	8	8
COc1cc(OC)cc(C(=O)Nc2cccc(N3CCCC3=O)c2)c1	29	-1
O=C(Nc1ccc2c(c1)OCO2)c1ccc2noc(-c3ccc(Cl)cc3)c2c1	17	10
Cc1cnnn1-c1ccc(C(=O)Nc2cccc(Cl)c2)cc1	23	11
COc1ccc(-c2noc(CSc3ccc(-c4ccccc4)nn3)n2)c(OC)c1	4	2
O=C(NCc1ccncc1)C1CCN(c2cncnc2N2CCCCC2)CC1	52*	-14
COc1cc2c(cc1OC)[C@H](C)N(CC1C(=O)O[C@@]34[C@H]1CC[C@@H](C)[C@@H]3CC[C@@]1(C)O[C@@H]41)CC2 (stereo partly specified)	-5	-13
Cc1ccc(NC(=O)C2CCN(c3c(C(=O)N4CCOCC4)cnc4snc(C)c34)CC2)c(C)c1	-15	-12
Cc1ccc2cc3c(nc2c1)OC(=O)N(Cc1ccco1)C3	2	-16
O=C(CCCC(=O)Oc1ccc([N+](=O)[O-])cc1)Oc1ccc([N+](=O)[O-])cc1	-3	0
